Data on eight sequences can be found in PMC8384837, “Expanding the binding specificity for RNA recognition by a PUF domain”.

Numbering of substitutions follows the chain as printed.

What all share (test): yeast three-hybrid, YBZ-1, SC-Leu-His + 0.5 mM 3-AT, 4 days
Details in all cases: tags: N-Gal4 AD-HA kept; label: inside an RPR1-promoter hybrid RNA with tandem MS2 sites; ssRNA

One experiment has as its target T1, PUM1 PUF domain R6-RRK (Homo sapiens, UniProt Q14671 828-1176, N1043R;Y1044R;Q1047K).
T1 sequence: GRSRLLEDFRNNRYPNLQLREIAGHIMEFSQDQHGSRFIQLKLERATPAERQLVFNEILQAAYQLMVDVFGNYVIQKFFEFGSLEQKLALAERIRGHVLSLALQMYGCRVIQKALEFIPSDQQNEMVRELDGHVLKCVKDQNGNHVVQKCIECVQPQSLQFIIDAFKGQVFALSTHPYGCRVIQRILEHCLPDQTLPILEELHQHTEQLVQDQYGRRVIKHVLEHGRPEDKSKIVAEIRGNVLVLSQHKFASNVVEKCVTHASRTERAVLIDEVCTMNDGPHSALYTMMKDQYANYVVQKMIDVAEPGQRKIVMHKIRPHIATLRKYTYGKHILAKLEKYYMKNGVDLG
Summed up: (§1)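 Sequencing with Illumina followed PCR amplification of the repeat regions from transformants grown four days on SC-Leu (input) or SC-Leu-His + 0.5 mM 3-AT (selection). The transformants were strain YBZ-1 with a LexA–MS2 coat fusion and a HIS3 reporter, carrying Pumilio-1 PUF domain libraries and matching RNA elements. The interaction score is the log change in variant frequency from input to selection, computed in log2 with a pseudocount of 1 for absent variants.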

In a further experiment the target is PUM1 PUF domain R1-RRC (Homo sapiens, UniProt Q14671 828-1176, S863R;Q867C). The method in brief: as §1
The target of another experiment is PUM1 PUF domain R5-RHL (Homo sapiens, UniProt Q14671 828-1176, C1007R;R1008H;Q1011L). The method in brief:
as §1

The target in the next experiment is PUM1 PUF domain R5-HRE (Homo sapiens, UniProt Q14671 828-1176, C1007H;Q1011E). Summed up:
as §1

A further experiment concerns the target PUM1 PUF domain R5-KGK (Homo sapiens, UniProt Q14671 828-1176, C1007K;R1008G;Q1011K). Summed up:
as §1

Another experiment addresses PUM1 PUF domain R8-RRS (Homo sapiens, UniProt Q14671 828-1176, N1122R;Y1123R;Q1126S). The method in brief: as §1
The next experiment deals with PUM1 PUF domain R8-ARR (Homo sapiens, UniProt Q14671 828-1176, N1122A;Y1123R;Q1126R). Summed up: as §1
In a further experiment the target is T2, PUM1 PUF domain R6-TWT (Homo sapiens, UniProt Q14671 828-1176, N1043T;Y1044W;Q1047T).
T2 sequence: T1 sequence with R216T, R217W, K220T
The method in brief: as §1

The target in another experiment is T3, PUM1 PUF domain R6-CWV (Homo sapiens, UniProt Q14671 828-1176, N1043C;Y1044W;Q1047V).
T3 sequence: T1 sequence with R216C, R217W, K220V
Summed up:
as §1

The target of another experiment is T4, PUM1 PUF domain R6-CWW (Homo sapiens, UniProt Q14671 828-1176, N1043C;Y1044W;Q1047W).
T4 sequence: T1 sequence with R216C, R217W, K220W
The method in brief:
as §1

Regarding “GGCUAGAACUAGUGGAUCCCCCGGCGCCCGGCGGCUCGAGCCCGGGUAAGUGCAAAUAGUCUGCAUGCCGCCGGGCGCCAUGCCUGCAGGUCGACUCUAGAAAACAUG”, the binding signal with PUM1 PUF domain R6-RRK was 4.5 log2 enrichment (interaction score).

As to “GGCUAGAACUAGUGGAUCCCCCGGCGCCCGGCGGCUCGAGCCCGGGUAAGUGUAAAUUGUCUGCAUGCCGCCGGGCGCCAUGCCUGCAGGUCGACUCUAGAAAACAUG”, the binding signal with PUM1 PUF domain R1-RRC was 2.93 log2 enrichment (interaction score).

On to “GGCUAGAACUAGUGGAUCCCCCGGCGCCCGGCGGCUCGAGCCCGGGUAAGUGUCAAUAGUCUGCAUGCCGCCGGGCGCCAUGCCUGCAGGUCGACUCUAGAAAACAUG”, for which the binding signal in the experiment with PUM1 PUF domain R5-RHL was 5.23 log2 enrichment (interaction score); in the experiment with PUM1 PUF domain R5-HRE, 4.28 log2 enrichment (interaction score); with PUM1 PUF domain R5-KGK, 4.24 log2 enrichment (interaction score).

For “GGCUAGAACUAGUGGAUCCCCCGGCGCCCGGCGGCUCGAGCCCGGGUAAGUGUUAAUAGUCUGCAUGCCGCCGGGCGCCAUGCCUGCAGGUCGACUCUAGAAAACAUG”, the binding signal with PUM1 PUF domain R5-KGK was 1.81 log2 enrichment (interaction score).

As to “GGCUAGAACUAGUGGAUCCCCCGGCGCCCGGCGGCUCGAGCCCGGGUAAGUGUAAAUCGUCUGCAUGCCGCCGGGCGCCAUGCCUGCAGGUCGACUCUAGAAAACAUG”, the binding signal with PUM1 PUF domain R1-RRC is 2.87 log2 enrichment (interaction score).

For “GGCUAGAACUAGUGGAUCCCCCGGCGCCCGGCGGCUCGAGCCCGGGUAAGCGUAAAUAGUCUGCAUGCCGCCGGGCGCCAUGCCUGCAGGUCGACUCUAGAAAACAUG”, the binding signal in the experiment with PUM1 PUF domain R8-RRS was 3.27 log2 enrichment (interaction score); in the experiment with PUM1 PUF domain R8-ARR, 2.33 log2 enrichment (interaction score).

In the case of “GGCUAGAACUAGUGGAUCCCCCGGCGCCCGGCGGCUCGAGCCCGGGUAAGUGAAAAUAGUCUGCAUGCCGCCGGGCGCCAUGCCUGCAGGUCGACUCUAGAAAACAUG”, the binding signal with PUM1 PUF domain R6-TWT was 4.15 log2 enrichment (interaction score); in the experiment with PUM1 PUF domain R6-CWV, 1.98 log2 enrichment (interaction score).

With “GGCUAGAACUAGUGGAUCCCCCGGCGCCCGGCGGCUCGAGCCCGGGUAAGUGUAAAUAGUCUGCAUGCCGCCGGGCGCCAUGCCUGCAGGUCGACUCUAGAAAACAUG”, the binding signal with PUM1 PUF domain R5-RHL was 3.44 log2 enrichment (interaction score); in the experiment with PUM1 PUF domain R6-TWT it was 1.62 log2 enrichment (interaction score); with PUM1 PUF domain R5-HRE, 2.59 log2 enrichment (interaction score); with PUM1 PUF domain R5-KGK, 1.56 log2 enrichment (interaction score); in the experiment with PUM1 PUF domain R8-RRS, 1.39 log2 enrichment (interaction score); with PUM1 PUF domain R6-CWV it was 3.39 log2 enrichment (interaction score). For the same sequence, the binding signal with PUM1 PUF domain R6-CWW is 3.56 log2 enrichment (interaction score); with PUM1 PUF domain R8-ARR, 1.18 log2 enrichment (interaction score).
